# Targets with a hit are over-represented here; the source holds about 7,900 in all. About 0.6% of all pairs of compound and target were hits. A number with no mark means an inactive call.
# Key:
# Test in all cases: log2 fold change, soluble protein after heating vs DMSO (PISA); higher = thermal stabilisation; K562 cells, 10 uM, 30 min; active = over 0.2 and 3.5 SD of the protein, either way, in both replicates (recomputed)
# IRAK-1-4 Inhibitor I = compound: C1COCCN1CCN2C3=CC=CC=C3N=C2NC(=O)C4=CC(=CC=C4)[N+](=O)[O-] [IRAK-1-4 Inhibitor I]
# Procedure, shortened: (§1)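 Quantification of soluble protein used TMTpro 16plex LC-MS/MS, with channel sums equalised. Samples were the supernatant after 21,000xg for 90 min of pooled aliquots from K562 cells (2×10^6 cells/mL) treated with 10 μM compound for 30 min, heated for 3 min over 48°C-58°C, and extracted in PBS with 0.5% NP-40 at 4°C. Values, from duplicates, describe thermal stability against control samples on a log2 fold-change scale.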
# ibrutinib = compound: C=CC(=O)N1CCC[C@@H](n2nc(-c3ccc(Oc4ccccc4)cc3)c3c(N)ncnc32)C1 [ibrutinib]
# Procedure, shortened: as §1
# [1] = compound: CC(=O)c1cnc2ccc(-c3cc(Cl)c(O)c(Cl)c3)nc2c1N[C@H]1CC[C@H](CN(C)C)CC1
# Procedure, shortened: as §1
# ralimetinib = compound: CC(C)(C)Cn1c(N)nc2ccc(-c3[nH]c(C(C)(C)C)nc3-c3ccc(F)cc3)nc21 [ralimetinib]
# Procedure, shortened: as §1
# [2] = compound: CC(C)(O)CC(=O)NCCn1ccc2ncnc(Nc3ccc(Oc4cccc(C(F)(F)F)c4)c(Cl)c3)c21
# Procedure, shortened: as §1
# [3] = compound: CC(C)C1=C2N=C(C=C(N2N=C1)NCC3=CC=CC=C3)NCCCCCCN
# Procedure, shortened: as §1
# [4] = compound: CC(C)C[C@@H](C=O)NC(=O)[C@H](CC(C)C)NC(=O)[C@H](CC(C)C)NC(=O)OCc1ccccc1
# Procedure, shortened: as §1
# pinometostat = compound: CC(C)N(C[C@H]1O[C@@H](n2cnc3c(N)ncnc32)[C@H](O)[C@@H]1O)[C@H]1C[C@@H](CCc2nc3cc(C(C)(C)C)ccc3[nH]2)C1 [pinometostat]
# Procedure, shortened: as §1
# [5] = compound: CC1=C(C(CC(=O)N1)C2=CC=C(C=C2)C(F)(F)F)C(=O)NC3=C(C=C4C(=C3)C=NN4)F
# Procedure, shortened: as §1
# [6] = compound: CC1=C(C2=C(C=C1)C(=O)C3=CC=CC=C3N2CCCN)C
# Procedure, shortened: as §1
# [7] = compound: CC1=C(C=C(C=C1)NC(=O)C2=CC(=CC=C2)C(C)(C)C#N)NC3=CC4=C(C=C3)N=CN(C4=O)C
# Procedure, shortened: as §1
# [8] = compound: CC1=C(C=C(C=C1)NC(=O)C2=CC(=CC=C2)N(C)C)NC(=O)C3=CC=C(C=C3)O
# Procedure, shortened: as §1
# [9] = compound: CC1=CC=C(C=C1)SC2=C3C=C(SC3=CN=C2)C(=O)N
# Procedure, shortened: as §1
# [10] = compound: CC1=NC(=CC=C1)C2=C(N=C(N2)C(C)(C)C)C3=CC4=NC=CN=C4C=C3
# Procedure, shortened: as §1
# Nexturastat A = compound: CCCCN(Cc1ccc(C(=O)NO)cc1)C(=O)Nc1ccccc1 [Nexturastat A]
# Procedure, shortened: as §1
# vemurafenib = compound: CCCS(=O)(=O)Nc1ccc(F)c(C(=O)c2c[nH]c3ncc(-c4ccc(Cl)cc4)cc23)c1F [vemurafenib]
# Procedure, shortened: as §1
# [11] = compound: CCCS(=O)(=O)Nc1ccc(F)c(C(=O)c2c[nH]c3ncc(Cl)cc23)c1F
# Procedure, shortened: as §1
# [12] = compound: CCCc1cc(C)[nH]c(=O)c1CNC(=O)c1cc(-c2ccnc(N3CCN(C)CC3)c2)cc2c1cnn2C(C)C
# Procedure, shortened: as §1
# givinostat = compound: CCN(CC)Cc1ccc2cc(COC(=O)Nc3ccc(C(=O)NO)cc3)ccc2c1 [givinostat]
# Procedure, shortened: as §1
# barasertib = compound: CCN(CCCOc1ccc2c(Nc3cc(CC(=O)Nc4cccc(F)c4)[nH]n3)ncnc2c1)CCOP(=O)(O)O [barasertib]
# Procedure, shortened: as §1
# Sequence of UniProt O60488 (O60488 whole entry, looked up): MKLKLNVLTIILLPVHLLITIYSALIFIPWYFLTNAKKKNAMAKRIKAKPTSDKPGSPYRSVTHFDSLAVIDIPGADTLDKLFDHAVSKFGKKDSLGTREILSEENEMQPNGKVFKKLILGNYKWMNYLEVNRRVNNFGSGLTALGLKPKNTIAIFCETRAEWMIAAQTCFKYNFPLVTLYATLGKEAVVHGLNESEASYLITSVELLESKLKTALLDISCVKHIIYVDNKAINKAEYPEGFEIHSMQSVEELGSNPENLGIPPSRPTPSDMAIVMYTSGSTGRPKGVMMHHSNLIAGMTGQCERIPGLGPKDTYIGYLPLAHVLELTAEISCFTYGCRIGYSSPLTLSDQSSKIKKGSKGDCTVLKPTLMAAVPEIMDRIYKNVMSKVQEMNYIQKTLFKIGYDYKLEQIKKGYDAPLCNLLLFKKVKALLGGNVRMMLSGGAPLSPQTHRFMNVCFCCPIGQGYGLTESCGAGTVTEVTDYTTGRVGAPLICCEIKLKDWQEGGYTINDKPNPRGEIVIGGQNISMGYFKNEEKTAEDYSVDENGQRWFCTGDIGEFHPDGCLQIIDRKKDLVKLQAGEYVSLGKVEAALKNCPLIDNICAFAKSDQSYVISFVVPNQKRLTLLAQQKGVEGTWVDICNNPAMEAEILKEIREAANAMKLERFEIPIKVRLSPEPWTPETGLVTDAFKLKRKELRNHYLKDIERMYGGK
# Sequence of UniProt Q00973 (Q00973 whole entry, looked up): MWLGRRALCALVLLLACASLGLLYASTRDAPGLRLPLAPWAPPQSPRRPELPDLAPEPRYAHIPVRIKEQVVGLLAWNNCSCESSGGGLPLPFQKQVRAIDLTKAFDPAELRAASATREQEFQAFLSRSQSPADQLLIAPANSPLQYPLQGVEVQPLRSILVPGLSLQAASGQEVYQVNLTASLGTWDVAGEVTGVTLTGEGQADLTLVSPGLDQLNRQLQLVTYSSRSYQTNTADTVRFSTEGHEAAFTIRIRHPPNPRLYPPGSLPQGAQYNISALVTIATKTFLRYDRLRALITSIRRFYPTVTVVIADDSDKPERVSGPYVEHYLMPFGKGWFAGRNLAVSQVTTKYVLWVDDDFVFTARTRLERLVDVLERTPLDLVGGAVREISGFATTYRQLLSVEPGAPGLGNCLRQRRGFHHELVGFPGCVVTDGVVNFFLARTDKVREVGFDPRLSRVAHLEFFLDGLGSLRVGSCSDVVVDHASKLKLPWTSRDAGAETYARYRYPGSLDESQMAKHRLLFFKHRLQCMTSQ
# Sequence of UniProt P35611 (P35611 whole entry, looked up): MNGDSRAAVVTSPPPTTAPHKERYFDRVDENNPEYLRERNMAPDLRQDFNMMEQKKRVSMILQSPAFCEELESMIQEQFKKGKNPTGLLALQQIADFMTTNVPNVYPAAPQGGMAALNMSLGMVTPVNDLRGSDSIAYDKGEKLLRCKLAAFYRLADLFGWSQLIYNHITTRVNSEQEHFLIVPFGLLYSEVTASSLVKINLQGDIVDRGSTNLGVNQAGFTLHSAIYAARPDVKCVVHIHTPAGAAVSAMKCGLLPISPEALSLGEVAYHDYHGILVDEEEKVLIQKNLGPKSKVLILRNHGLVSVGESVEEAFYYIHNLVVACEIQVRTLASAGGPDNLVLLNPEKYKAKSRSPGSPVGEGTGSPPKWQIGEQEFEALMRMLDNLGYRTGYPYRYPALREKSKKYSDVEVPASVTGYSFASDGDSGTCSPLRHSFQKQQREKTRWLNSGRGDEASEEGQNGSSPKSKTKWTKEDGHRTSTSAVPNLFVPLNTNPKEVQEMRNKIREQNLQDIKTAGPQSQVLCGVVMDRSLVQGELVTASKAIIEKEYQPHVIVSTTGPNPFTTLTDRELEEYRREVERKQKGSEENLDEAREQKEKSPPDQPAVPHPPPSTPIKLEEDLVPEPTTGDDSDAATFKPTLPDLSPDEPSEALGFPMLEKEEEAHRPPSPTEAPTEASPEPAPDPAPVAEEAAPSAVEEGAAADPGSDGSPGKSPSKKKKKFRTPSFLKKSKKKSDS
# Sequence of UniProt P55196 (P55196 whole entry, looked up): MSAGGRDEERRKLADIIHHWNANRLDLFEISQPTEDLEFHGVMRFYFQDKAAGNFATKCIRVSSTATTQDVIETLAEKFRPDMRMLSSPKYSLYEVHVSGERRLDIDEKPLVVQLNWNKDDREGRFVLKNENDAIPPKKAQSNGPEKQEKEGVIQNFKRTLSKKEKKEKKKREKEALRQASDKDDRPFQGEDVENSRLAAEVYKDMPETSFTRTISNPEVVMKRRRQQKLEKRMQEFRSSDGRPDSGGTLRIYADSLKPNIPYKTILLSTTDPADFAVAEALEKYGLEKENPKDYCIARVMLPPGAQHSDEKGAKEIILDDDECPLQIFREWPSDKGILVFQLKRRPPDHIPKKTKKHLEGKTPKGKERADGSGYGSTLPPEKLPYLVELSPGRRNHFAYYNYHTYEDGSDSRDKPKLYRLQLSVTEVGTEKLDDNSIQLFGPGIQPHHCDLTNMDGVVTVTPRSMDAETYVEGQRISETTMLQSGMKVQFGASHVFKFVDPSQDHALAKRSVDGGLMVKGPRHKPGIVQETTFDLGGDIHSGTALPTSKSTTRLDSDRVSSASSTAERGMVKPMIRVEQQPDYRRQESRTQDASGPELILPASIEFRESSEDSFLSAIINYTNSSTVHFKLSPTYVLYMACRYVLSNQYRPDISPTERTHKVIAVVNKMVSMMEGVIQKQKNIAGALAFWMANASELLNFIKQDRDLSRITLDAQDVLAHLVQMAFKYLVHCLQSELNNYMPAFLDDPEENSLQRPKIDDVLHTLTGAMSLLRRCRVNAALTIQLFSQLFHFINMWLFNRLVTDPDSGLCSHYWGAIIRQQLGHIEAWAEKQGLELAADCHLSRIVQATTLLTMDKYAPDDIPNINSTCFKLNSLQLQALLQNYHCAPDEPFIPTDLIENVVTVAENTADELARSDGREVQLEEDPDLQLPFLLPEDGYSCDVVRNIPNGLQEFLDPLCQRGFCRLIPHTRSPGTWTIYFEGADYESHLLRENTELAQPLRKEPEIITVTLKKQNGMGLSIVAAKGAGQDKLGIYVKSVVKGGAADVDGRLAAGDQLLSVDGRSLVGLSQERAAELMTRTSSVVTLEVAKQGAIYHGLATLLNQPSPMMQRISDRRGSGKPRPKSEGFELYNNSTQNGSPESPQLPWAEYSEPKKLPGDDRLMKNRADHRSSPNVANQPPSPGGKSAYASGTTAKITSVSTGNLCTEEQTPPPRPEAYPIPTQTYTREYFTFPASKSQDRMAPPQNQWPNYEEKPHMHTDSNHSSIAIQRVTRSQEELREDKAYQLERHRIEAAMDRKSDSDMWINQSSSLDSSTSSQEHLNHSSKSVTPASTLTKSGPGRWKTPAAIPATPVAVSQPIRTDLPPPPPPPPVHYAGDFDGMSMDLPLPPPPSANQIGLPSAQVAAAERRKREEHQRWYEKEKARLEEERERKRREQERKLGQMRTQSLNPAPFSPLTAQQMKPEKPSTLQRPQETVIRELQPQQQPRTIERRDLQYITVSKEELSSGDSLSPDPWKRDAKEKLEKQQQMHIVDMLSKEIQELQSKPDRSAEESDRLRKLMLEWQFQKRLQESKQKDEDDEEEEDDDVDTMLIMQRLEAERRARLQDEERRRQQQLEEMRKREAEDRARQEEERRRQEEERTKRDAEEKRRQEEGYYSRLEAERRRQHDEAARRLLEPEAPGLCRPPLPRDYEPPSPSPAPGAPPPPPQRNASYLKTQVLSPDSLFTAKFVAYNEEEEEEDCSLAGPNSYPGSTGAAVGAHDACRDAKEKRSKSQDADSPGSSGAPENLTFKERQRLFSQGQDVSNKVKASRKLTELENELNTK
# Sequence of UniProt Q9P287 (Q9P287 whole entry, looked up): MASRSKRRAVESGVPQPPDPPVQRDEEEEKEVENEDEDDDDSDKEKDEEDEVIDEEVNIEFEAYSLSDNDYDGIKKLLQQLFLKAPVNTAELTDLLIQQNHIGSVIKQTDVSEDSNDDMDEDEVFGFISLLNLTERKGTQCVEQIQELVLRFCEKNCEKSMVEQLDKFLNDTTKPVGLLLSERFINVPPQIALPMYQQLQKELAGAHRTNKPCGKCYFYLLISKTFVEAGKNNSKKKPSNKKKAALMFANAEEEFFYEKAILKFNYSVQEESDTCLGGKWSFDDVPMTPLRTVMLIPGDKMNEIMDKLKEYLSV
# Sequence of UniProt Q6QNY0 (Q6QNY0 whole entry, looked up): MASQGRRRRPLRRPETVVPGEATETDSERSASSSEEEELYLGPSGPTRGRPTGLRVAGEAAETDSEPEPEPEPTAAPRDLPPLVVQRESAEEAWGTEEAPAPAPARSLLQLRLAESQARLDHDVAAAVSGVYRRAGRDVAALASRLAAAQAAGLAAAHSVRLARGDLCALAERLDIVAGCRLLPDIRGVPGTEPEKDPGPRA
Target,log2 fold change (IRAK-1-4 Inhibitor I),log2 fold change (ibrutinib),log2 fold change [1],log2 fold change (ralimetinib),log2 fold change [2],log2 fold change [3],log2 fold change [4],log2 fold change (pinometostat),log2 fold change [5],log2 fold change [6],log2 fold change [7],log2 fold change [8],log2 fold change [9],log2 fold change [10],log2 fold change (Nexturastat A),log2 fold change (vemurafenib),log2 fold change [11],log2 fold change [12],log2 fold change (givinostat),log2 fold change (barasertib)
BLOC1S3 (UniProt Q6QNY0),0.018,-0.037,0.427 (active),-0.033,-0.058,0.005,-0.045,-0.041,-0.01,0.076,-0.03,0.049,0.046,0.052,-0.031,-0.049,-0.029,-0.058,-0.016,0.021
AFDN isoform 5 (UniProt P55196),-0.018,-0.012,-0.19,-0.002,-0.125,-0.082,0.01,0.004,0.007,0.049,-0.031,-0.049,0,0.087,-0.033,0.021,0.023,0.007,0.062,0.015
ACSL4 (UniProt O60488),-0.067,0.001,0,0.049,-0.237,-0.443 (active),0.038,0.098,0.019,0,0.018,-0.051,0.418 (active),-0.002,0.233,0.021,0.104,0.053,0.047,0.034
B4GALNT1 (UniProt Q00973),0.01,-0.159,-0.188,-0.129,0.017,0.038,0.052,-0.101,-0.119,0.057,0.075,-0.028,-0.109,0.005,0.096,-0.172,-0.044,-0.028,-0.123,0.104
ADD1 isoform 3 (UniProt P35611),0.048,0.011,-0.274 (active),-0.068,-0.008,0.038,-0.003,-0.001,-0.004,0.008,-0.015,-0.031,-0.026,0.015,0.025,-0.059,0.013,-0.025,-0.015,-0.022
BCCIP isoform 2 (UniProt Q9P287),0.013,-0.025,0.008,-0.048,0.012,0.008,-0.012,0.029,-0.012,0.077,0.042,-0.055,-0.015,0.022,-0.065,0.008,-0.003,-0.099,-0.066,0.026
